The record followed here is PubChem BioAssay (NCATS).

Test [1] can be described thus: Quantitative highthroughput screen to assess conditional lethalithy of NOMO1 cells grown in RPMI1640 with untreated serum (RPMI+s) (AID 1963876).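 For viability: 100% = DMSO wells and 0% = empty wells without cells.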 Note: nearly all actives have a fitted effect of over 35% in size. Summed up: (§1)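 Each medium arm—HPLM with 10% dialyzed FBS, or RPMI1640 with 5 mM glucose and 10% untreated or dialyzed FBS—was screened against an 11-point, 3-fold compound titration for 48 h at 37 °C, with CellTiter-Glo luminescence as endpoint.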

Test [2] in a line: Quantitative highthroughput screen to assess conditional lethalithy of NOMO1 cells grown in RPMI1640 with dialyzed fetal bovine serum (RPMI+ds) (AID 1963877).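 For viability: series mostly up to about 46 µM; 100% = DMSO control wells and 0% = empty wells.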 Note: nearly all actives have a fitted effect of over 30% in size. Summed up: as §1
The nature of test [3]: Quantitative highthroughput screen to assess conditional lethalithy of NOMO1 cells grown in Human Plasma-Like Medium with dialyzed fetal bovine serum (HPLM+ds) (AID 1963878).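 For viability: 100% = DMSO wells and 0% = empty wells on each plate.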 Note: nearly all actives have a fitted effect of over 35% in size. The procedure, abridged:
as §1

Test [4] can be described thus: Quantitative highthroughput screen to assess conditional lethalithy of P12 Ichikawa cells grown in Human Plasma-Like Medium with dialyzed fetal bovine serum (HPLM+ds) (AID 1963879). For viability: series mostly up to about 46 µM. Note: nearly all actives have a fitted effect of over 35% in size. The following applies: Potency: viability. Summed up: as §1
A short description of test [5]: Quantitative highthroughput screen to assess conditional lethalithy of P12 Ichikawa cells grown in RPMI1640 with dialyzed fetal bovine serum (RPMI+ds) (AID 1963880).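 For viability: 100% = DMSO wells and 0% = empty wells on each plate.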 Note: nearly all actives have a fitted effect of over 35% in size. The following applies: Potency: P12-Ichikawa viability. The procedure, abridged: as §1
Test [6] in a line: Quantitative highthroughput screen to assess conditional lethalithy of P12 Ichikawa cells grown in RPMI1640 with untreated serum (RPMI+s) (AID 1963881).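 For viability: series mostly up to about 46 µM; 100% = DMSO wells and 0% = empty wells without cells.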 Note: nearly all actives have a fitted effect of over 35% in size. The following applies: Potency: viability. Summed up: as §1
Test [7] can be described thus: Quantitative highthroughput screen to assess conditional lethalithy of SEM cells grown in Human Plasma-Like Medium with dialyzed fetal bovine serum (HPLM+ds) (AID 1963882). For viability: series mostly up to about 46 µM. Note: nearly all actives have a fitted effect of over 35% in size. The procedure, abridged:
as §1

Test [8] can be described thus: Quantitative highthroughput screen to assess conditional lethalithy of SEM cells grown in RPMI1640 with unreated serum (RPMI+s) (AID 1963883).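 For viability: 100% = DMSO wells and 0% = empty wells without cells.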 Note: nearly all actives have a fitted effect of over 35% in size. Summed up: as §1
The nature of test [9]: Quantitative highthroughput screen to assess conditional lethalithy of SEM cells grown in RPMI1640 with dialyzed fetal bovine serum (RPMI+ds) (AID 1963884).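 For viability: series mostly up to about 46 µM; 100% = DMSO control wells and 0% = empty wells without cells.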 Note: nearly all actives have a fitted effect of over 35% in size. Summed up: as §1
Test [10] is described as follows: Cellular viability qHTS for adrenocortical cancer (ACC) cell line SW-13 (AID 1963989).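 For activity (max response): cells grown in serum-free medium with ITS supplement; % is set by controls: 0 for no effect and ±100 for the full control effect.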 Note: nearly all actives have a fitted effect of over 65% in size. As to conditions: SW-13 ACC cells viability, CellTiter-Glo, 48 h; activity (max response): hits give low values. The procedure, abridged: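 IC50 and maximal-response values come from four-parameter logistic fits of titration data. SW-13 cells in serum-free medium received compounds (up to 46 uM final) for 48 h before CellTiter-Glo luminescence.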
(In qHTS, concentration-response curves come from the screen itself.)

A short description of test [11]: Cellular viability qHTS for adrenocortical cancer (ACC) cell line NCI-H295R (AID 1963990). Note: nearly all actives have a fitted effect of over 60% in size. Summed up: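 Adrenocortical carcinoma cells, suspended at 300 000 cells/mL in serum-free DMEM plus ITS, rested overnight before pin transfer of compound. After two days' incubation, ATP-dependent luminescence was recorded and curve-fitted.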

Inconclusive results are not listed. Unmarked numbers belong to inactive results. Active and inactive are the calls of the source. Calls come from the whole dose curve; as a rule, active = well fitted curve in the direction sought with a large enough effect; inconclusive = small, poorly fitted or top-dose-only effect, or another doubt; inactive = no such curve, though single readings can be large; an effect the other way counts as inactive or inconclusive.
Potency is the fitted concentration of half-maximal effect.

With `COc1cc(Nc2ncc(F)c(Nc3ccc4c(n3)NC(=O)C(C)(C)O4)n2)cc(OC)c1OC`, the Potency was 5.9 µM (active) in test [1]; 9.35 µM (active) in test [2]; 4.69 µM (active) in test [3]; 4.18 µM (active) in test [4]; 5.26 µM (active) in test [5]; 5.26 µM (active) in test [6]. For the same molecule, the Potency in [7] was 1.66 µM (active); in [8], 1.48 µM (active); in [9] it was 1.66 µM (active).

Regarding `Cc1csc(NC(=O)c2sc3nc4c(c(C(F)(F)F)c3c2N)CCC4)n1`, the Potency entry in test [1], in test [2], in test [3], in [4], in [5] and in test [6] was “inactive” throughout. The Potency entry in [7], in test [8], in [9] and in [11] was “inactive” throughout. Also, the activity (max response) in [10] is -2.72%.

On to `CN1CCN2c3ncccc3Cc3ccccc3C2C1` (stereo unspecified), for which the Potency entry in test [1], in test [2], in test [3], in [4], in test [5] and in [6] was “inactive” in each case. Also, the Potency entry in test [7], in test [8], in [9] and in test [11] was “inactive” in each case. For the same molecule, the activity (max response) in [10] is -3.47%.

In the case of `CC#CCn1c(N2CCC[C@@H](N)C2)nc2c1c(=O)n(Cc1nc(C)c3ccccc3n1)c(=O)n2C`, the Potency entry in test [1], in [2], in test [3], in test [4], in [5] and in test [6] was “inactive” in each case. The Potency entry in test [7], in [8], in test [9] and in test [11] was “inactive” in each case.

On to `COc1ccccc1N1CCN(CCN(C(=O)C2CCCCC2)c2ccccn2)CC1`, for which the Potency result in test [1], in [2], in test [3], in test [4], in test [5] and in test [6] was “inactive” each time. Besides, the Potency entry in [7], in test [8], in test [9] and in test [11] was “inactive” each time.

For the molecule `CNC(=O)c1ccc(N2C(=S)N(c3ccc(C#N)c(C(F)(F)F)c3)C(=O)C2(C)C)cc1F`, the Potency result in test [1], in test [2], in test [3], in test [4], in test [5] and in [6] was “inactive” throughout. In addition, the Potency entry in [7], in test [8], in test [9] and in test [11] was “inactive” throughout. The activity (max response) in [10] is -1.24%.

As to `CC(C)(C)COc1ccc(-n2cc(C(=O)O)cn2)cc1C#N`, the Potency entry in test [1], in test [2], in test [3], in [4], in test [5] and in test [6] was “inactive” in each case. For the same molecule, the Potency result in [7], in test [8], in test [9] and in test [11] was “inactive” in each case. The activity (max response) in test [10] is 0.955%.

For `O=C1NCCc2[nH]c(-c3ccncc3)cc21`, the Potency in test [1] was 18.7 µM (active); in test [2] it was 20.9 µM (active); in test [3], 18.7 µM (active); in [4], 16.6 µM (active); in test [5] it was 14.8 µM (active); in test [6], 14.8 µM (active). For the same molecule, the Potency was 13.2 µM (active) in test [7]; 13.2 µM (active) in [8]; 14.8 µM (active) in test [9]; 7.94 µM (active) in test [10]; 7.08 µM (active) in test [11].

In the case of `c1ccc(CNc2nc(N3CCOc4ccccc43)nc3c2CCCC3)cc1`, the Potency result in [1], in [2], in test [3], in [4], in test [5] and in test [6] was “inactive” throughout. In addition, the Potency result in test [7] and in test [9] was “inactive” throughout.

Consider `C[C@@H]1CCN(C(=O)CC#N)C[C@H]1N(C)c1ncnc2[nH]ccc12`, for which the Potency result in [1], in [2], in [3], in [4], in test [5] and in test [6] was “inactive” in each case. In addition, the Potency entry in test [7] and in [9] was “inactive” each time.

Regarding `O=C(C=CC=Cc1ccc2c(c1)OCO2)N1CCCCC1`, the Potency entry in test [1], in [2], in test [3], in [4], in [5] and in test [6] was “inactive” each time. Besides, the Potency result in test [7] and in [9] was “inactive” throughout.

Regarding `CC=CC(=O)N(CC)c1ccccc1C`, the Potency entry in [1], in test [2], in test [3], in test [4], in [5] and in [6] was “inactive” throughout. In addition, the Potency entry in test [7] and in [9] was “inactive” each time.

Turning to `COC(=O)C[C@](O)(CCCC(C)(C)O)C(=O)O[C@@H]1C(OC)=C[C@]23CCCN2CCc2cc4c(cc2[C@H]13)OCO4`, the Potency result in test [1], in [2], in test [3], in [4], in [5] and in test [6] was “inactive” each time. Also, the Potency result in test [7], in [8], in [9] and in test [11] was “inactive” in each case. The activity (max response) in [10] is -15.2%.

As for `O=C(CS(=O)Cc1ccco1)NCC=CCOc1cc(CN2CCCCC2)ccn1` (stereo unspecified), the Potency result in test [1], in test [2], in test [3], in test [4], in test [5] and in [6] was “inactive” throughout. Moreover, the Potency entry in [7] and in test [9] was “inactive” each time.

In the case of `COc1ccc(-n2c(C)c([N+](=O)[O-])c3ccc(O)cc32)cc1`, the Potency result in test [1], in [2], in test [3], in test [4], in test [5] and in test [6] was “inactive” throughout. Moreover, the Potency entry in [7], in test [8], in [9] and in test [11] was “inactive” each time. For the same molecule, in test [10], the activity (max response) is 3.14%.

Take `C[C@@H]1[C@H](C)CC[C@]2(C(=O)O)CC[C@]3(C)C(=CC[C@@H]4[C@@]5(C)CC[C@H](O)C(C)(C)[C@H]5CC[C@]43C)[C@@H]12`: the Potency entry in test [1], in [2], in test [3], in [4], in test [5] and in test [6] was “inactive” throughout. In addition, the Potency result in test [7] and in test [9] was “inactive” in each case.

`COc1ccc(-c2cc(=O)c3c(O)cc(O[C@@H]4O[C@H](CO[C@@H]5O[C@@H](C)[C@H](O)[C@@H](O)[C@@H]5O)[C@@H](O)[C@H](O)[C@@H]4O)cc3o2)cc1O`: the Potency result in test [1], in test [2], in [3], in test [4], in test [5] and in [6] was “inactive” each time. Further, the Potency result in [7] and in [9] was “inactive” each time.

Regarding `O=NN(CCCl)C(=O)NCCCl`, the Potency entry in [1], in test [2], in test [3], in test [4], in test [5] and in test [6] was “inactive” each time. Besides, the Potency result in test [7], in test [9] and in test [11] was “inactive” each time.
